According to PubChem BioAssay AID1851 (National Center for Advancing Translational Sciences (NCATS), 2009):
The whole screen tested about 16,000 compounds, of which about 5,100 (32%) were called active. Another 25% or so got no clear call; they are omitted. This is one part of the list. A number with no mark means an inactive call. Calls come from the whole dose curve; as a rule, active = well fitted curve in the direction sought with a large enough effect; inconclusive = small, poorly fitted or top-dose-only effect, or effect the other way; inactive = no such curve, though single readings can be large or run the other way. Square brackets hold non-standard residues; d marks the D form. Peptide text beside a SMILES is read from it.

These compounds were tested against Cytochrome P450 3A4 (Homo sapiens) (UniProt P08684) (assay: Cytochrome panel assay with activity outcomes). Details: recombinant CYP, pro-luciferin dealkylation, luminescence, p450-cyp3a4; series mostly up to 57.1 µM.
% is set by controls: 0 for no effect and ±100 for the full control effect.

Sequence of Cytochrome P450 3A4 (Homo sapiens) (P08684 whole entry, looked up): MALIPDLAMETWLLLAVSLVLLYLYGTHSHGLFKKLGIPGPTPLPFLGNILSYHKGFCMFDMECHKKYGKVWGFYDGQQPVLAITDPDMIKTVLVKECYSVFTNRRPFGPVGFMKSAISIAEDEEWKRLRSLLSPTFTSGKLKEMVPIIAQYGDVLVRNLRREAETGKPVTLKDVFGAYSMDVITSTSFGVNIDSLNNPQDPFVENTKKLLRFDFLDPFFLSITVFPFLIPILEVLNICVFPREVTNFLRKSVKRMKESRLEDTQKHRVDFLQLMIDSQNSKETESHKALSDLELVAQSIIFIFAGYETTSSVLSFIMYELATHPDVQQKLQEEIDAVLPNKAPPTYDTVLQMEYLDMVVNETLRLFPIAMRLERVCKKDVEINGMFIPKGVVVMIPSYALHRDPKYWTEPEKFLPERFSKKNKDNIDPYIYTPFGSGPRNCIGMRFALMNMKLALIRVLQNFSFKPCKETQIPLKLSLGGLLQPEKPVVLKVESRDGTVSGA

SMILES	AC50	activity, negative = inhibition
CC(C)CNS(=O)(=O)c1cc(C(=O)N2CC(C)OC(C)C2)c(Cl)cc1Cl (stereo not drawn)	3.16 µM (active)	–
N=C(N)SCCc1ccncc1	–	4.88% [at 11.4 µM]
COCCCNCCCCOc1c(Cl)cc(C)cc1Br	–	-14.4% [at 2.29 µM]
CC(=O)N=c1sc(S(N)(=O)=O)nn1C	inactive	–
COc1cc(/C=C\C(=O)N2CCC=CC2=O)cc(OC)c1OC	inactive	–
Cc1nn(Cc2c(F)c(F)c(F)c(F)c2F)c(C)c1NC(=O)c1cccc(COc2ccccc2Cl)c1	3.98 µM (active)	–
CC(C)(SCc1ccccc1)[C@H](N)C(=O)O	–	-12.3% [at 11.4 µM]
COC(=O)N1CCC[C@@]2(CCN(C(=O)Nc3cccc(C#N)c3)C2)C1	inactive	–
CC(C)OC(=O)c1cc2c(ccn2C)n1CC(=O)N1CCC(Cc2ccccc2)CC1	7.08 µM (active)	–
Cc1ccc(S(=O)(=O)CC#CCOC(=O)c2ccc([N+](=O)[O-])cc2)cc1	15.8 µM (active)	–
C[N+](C)(N)Cc1csc(-c2ccc(Cl)cc2)n1	–	-0.841% [at 11.4 µM]
c1ccc2c(c1)oc1c(NCCCn3ccnc3)ncnc12	0.631 µM (active)	–
CCNc1nc(NCC)nc(ON=C(C)C)n1	inactive	–
Cc1cc(C)c(-c2noc(C(=O)OC(C)(C)C)c2C(=O)OC(C)(C)C)c(C)c1	–	-8.97% [at 2.29 µM]
CN1CCN(C2CC(=O)N(Cc3ccc(N4CCCC4=O)cc3)C2=O)CC1 (stereo not drawn)	inactive	–
O[C@@H](c1cc(C(F)(F)F)nc2c(Cl)cc(Cl)cc12)[C@@H]1CCCCN1	–	-21% [at 11.4 µM]
N#Cc1ccc(OC(=O)c2ccc(N=C(N)N)cc2)cc1	–	-10.9% [at 11.4 µM]
CC(C)(C)c1ccc(COC(=O)CNC(=O)CNC(=O)Cc2ccccc2)cc1	12.6 µM (active)	–
CN(C)Cc1c[nH]c2nc[nH]c(=O)c12	–	-2.68% [at 11.4 µM]
Nc1c(S(N)(=O)=O)cc(S(N)(=O)=O)cc1S(N)(=O)=O	–	-3.99% [at 11.4 µM]
Cc1cc(=O)[nH]c(-n2[nH]c3c(c2=O)CCCC3)n1	inactive	–
Cc1ccc(C)c(Cn2c(C(=O)OC(C)C)cc3c2ccn3C)c1	7.94 µM (active)	–

SMILES	AC50	activity, negative = inhibition
Cc1[nH]n(C(C)(C)C)c(=O)c1Sc1ccccc1	inactive	–
CCCCCCCCCCCCCCCC(=O)NC[C@@H](COP(=O)([O-])OCC[N+](C)(C)C)OCC	25.1 µM (active)	–
C=CCNc1nc(-c2ccc(Cl)cc2)cs1	14.1 µM (active)	–
CCCC/C=C/C(NC(=O)C(C)(C)C)c1ccccc1 (stereo not drawn)	25.1 µM (active)	–
CC(C)CN1CCC2(CC1)CCN(S(=O)(=O)c1ccccc1)CC2	inactive	–
N/C(=N\OC(=O)Cc1ccc(Cl)cc1)c1cccnc1	0.794 µM (active)	–
N#C/C(=C\c1ccc(O)c(O)c1)C(=O)NCCc1ccccc1	3.98 µM (active)	–
O=C(O)CCN1C(=S)CSC1=S	–	-22% [at 11.4 µM]
C=C1C(=O)C=C2CN(C(=O)c3ccccc3)[C@@](Cc3ccc(F)cc3)(C(=O)OC)[C@@H]12	7.94 µM (active)	–
CC(=O)c1cc(C#N)c(Oc2ccc(F)cc2)nc1C	inactive	–
CCS(=O)(=O)c1ccc2c(c1)N(S(C)(=O)=O)CC(C(=O)NCCOC)O2 (stereo not drawn)	inactive	–
CCc1ccccc1NC(=O)c1ccc(F)c(S(=O)(=O)N2CCC(C(N)=O)CC2)c1	15.8 µM (active)	–
COc1cccc(NC(=O)c2cc(-c3cccnc3)nc3c(Cl)cccc23)c1	2.24 µM (active)	–
Cc1c(NC(=O)/C=C/C(=O)O)cccc1[N+](=O)[O-]	inactive	–
O=C(O)C(Cc1ccccc1)Cc1ccccc1	–	5.23% [at 11.4 µM]
c1ccc([P+](CC[P+](c2ccccc2)(c2ccccc2)c2ccccc2)(c2ccccc2)c2ccccc2)cc1	–	1.54% [at 11.4 µM]
c1ccc(-c2nccc(-c3ccc(-n4cnc5ccccc54)cc3)n2)nc1	inactive	–
CSc1nsc(SCc2ccc(Cl)cc2)n1	inactive	–
O=C(Cn1ccnc1[N+](=O)[O-])NCCO	–	-11.3% [at 25.6 µM]
N#Cc1ccccc1NC(=O)Nc1cccs1	inactive	–
CN(C)c1ncnc2c1ncn2CCn1cnc2c(N(C)C)ncnc21	–	8.51% [at 11.4 µM]
Cc1cc2nnc(SCCCCN3C(=O)c4ccccc4C3=O)n2c2ccccc12	6.31 µM (active)	–

SMILES	AC50	activity, negative = inhibition
OC[C@@H](O)CNc1ncnc2ccccc12	–	3.9% [at 11.4 µM]
O=C(c1cccc(F)c1)N1CCC2(CC1)CN(Cc1ccccc1)C2	inactive	–
COc1ccc2c(c1)-c1ccccc1S(=O)(=O)N2C	inactive	–
CN(N=O)c1ccc(/C=C\c2ccnc3ccccc23)cc1	–	-15.2% [at 11.4 µM]
CCN(CC)C[C@@H](O)CN1CCCCc2nc(C)c(C)cc21	–	-14.9% [at 11.4 µM]
CC(c1ccccc1C(O)c1ccccc1)N(C)C (stereo not drawn)	inactive	–
O=C(NCc1ccco1)c1nc2c(nnn2Cc2cccc(Cl)c2)c(=O)[nH]1	inactive	–
Cn1nc(C(F)(F)F)c(C(=O)Nc2ccc(F)cc2F)c1Sc1ccc(C(F)(F)F)cc1	12.6 µM (active)	–
c1ccc(-c2ccc(N3CC[C@@]4(CCCNC4)C3)cc2)cc1	inactive	–
Cc1ccc(-n2nnnc2Sc2nc([N+](=O)[O-])nn2C)cc1C	15.8 µM (active)	–
COc1ccc(CCNC(=O)c2nnn(CC(=O)Nc3ccccc3C)c2N)cc1OC	12.6 µM (active)	–
COc1ccc(NC(=O)COC(=O)Cn2c(C)nc3ccccc32)cc1OC	–	8.93% [at 2.29 µM]
COCC(=O)N1CCC2(CC1)CCN(c1ccccn1)CC2	inactive	–
Cc1cc(C)n(-c2nc(Nc3ccccc3C)nc(-n3nc(C)cc3C)n2)n1	7.94 µM (active)	–
COc1cc2c(C(=O)N3CCN(C)CC3)c(C)n(-c3ccccc3)c2cc1Br	1.12 µM (active)	–
O=C(CNC1CCCCCC1)Nc1ccccc1N1CCCCC1	–	-25% [at 2.29 µM]
CN[C@H]1[C@@H](O[C@@H]2[C@H](O[C@@H]3[C@@H](O)[C@@H](O)[C@@H](N=C(N)N)[C@@H](O)[C@@H]3N=C(N)N)O[C@H](C)[C@@]2(O)C=O)O[C@@H](CO)[C@@H](O)[C@H]1O	–	-11.4% [at 25.6 µM]
COc1ccc(NC(=O)N2CC3(CCN(C(=O)c4ccco4)CC3)C2)cc1	inactive	–
COC(=O)C1=C(C)NC(C)=C(C(=O)OCCSc2ccccc2)[C@@H]1C	10 µM (active)	–
COc1ccccc1CN1CCCC2(CCN(C(=O)c3ccncc3)CC2)C1	6.31 µM (active)	–
COC(=O)[C@@H]1O[C@@H](c2c(OC)c(OC)c(C)c(OC)c2OC)[C@H](C)[C@@H](O)[C@@H]1C	–	-7.25% [at 11.4 µM]
CN(C)CCCN1c2ccccc2Sc2ccc3ccccc3c21	–	-13.6% [at 11.4 µM]

SMILES	AC50	activity, negative = inhibition
CC1CCN(CC(=O)Nc2cccc([N+](=O)[O-])c2)CC1	inactive	–
COCCNc1ncnc2ccc(-c3ccccc3OC)cc12	15.8 µM (active)	–
C=CCNc1oc(/C=C/c2ccccc2)nc1C#N	15.8 µM (active)	–
O=C(O)CCCCCNC(=O)c1ccncc1	inactive	–
CC(=O)Nc1ccc2c(c1)/C(=C/c1ccc([N+](C)(C)C)cc1)c1ccccc1-2	–	-11.9% [at 11.4 µM]
O=C(NC(=S)NNC(=O)c1cccs1)c1ccco1	–	-0.791% [at 2.29 µM]
CC(=O)C1=C(NC(=O)c2ccc(F)cc2)CC2C1C2(C)C (stereo not drawn)	–	10% [at 2.29 µM]
C#CCCCO/N=C1/C[C@@H](O)[C@@H](O)[C@@H]2[C@@H]3C(=O)N(C4CCCCC4)C(=O)[C@H]3CC[C@@H]12	3.16 µM (active)	–
NCC(=O)N[C@H](CO)C(=O)O (H-Gly-[dS]-OH)	–	-9.24% [at 11.4 µM]
OCC1CCCN(Cc2ccc(-c3ccccc3)cc2)C1 (stereo not drawn)	inactive	–
O=C(O)C1(C(=O)O)CCN(S(=O)(=O)c2ccccc2)CC1	–	-12.3% [at 11.4 µM]
COC(=O)[C@@]1(Cc2ccc(F)cc2)[C@H]2c3cc(C(=O)N4CCCC4)n(CCc4ccc(OC)c(Br)c4)c3C[C@H]2CN1C(=O)c1ccccc1	2.51 µM (active)	–
Cc1cccc(NC(=S)NNC(=O)CCn2cc(C)cn2)c1	inactive	–
O=C(Cc1c[nH]c2ccccc12)OCC(=O)c1ccccc1	22.4 µM (active)	–
CCOc1ccc(NC(=O)CCNS(=O)(=O)c2ccc3c(c2)c(=O)n(C)c(=O)n3C)cc1	14.1 µM (active)	–
Cc1nc2cnc(N(C)C)nc2n(Cc2ccc(F)cc2)c1=O	0.0251 µM (active)	–
COC(=O)[C@@]1(Cc2ccc(F)cc2)[C@H]2c3cc(C(=O)N4CCCC4)n(CCc4ccc(O)c(O)c4)c3C[C@H]2CN1C(=O)c1ccccc1	2.51 µM (active)	–
O=C(c1cccc(F)c1)N1CCC[C@@]2(CCN(c3ccccc3)C2)C1	6.31 µM (active)	–
CCn1c(SCC(=O)c2ccccc2)nnc1-c1cccs1	8.91 µM (active)	–
Cc1ccc(Nc2c([N+](=O)[O-])ccc3c2=NC2(CCCCC2)N=3)cc1	7.08 µM (active)	–
O=C(COc1ccc(Br)cc1)Nc1ccc([N+](=O)[O-])cn1	inactive	–
Cc1noc(C)c1-c1nccc(N2CCOCC2)n1	inactive	–
